From PubChem BioAssay (NCI)
About 83,000 compounds went through this panel and 20% of them were active in at least one assay; those are over-represented in the sample as a whole.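 Step 1: grow cells in 96-well plates. Step 2: add test compound at a single concentration. Step 3: incubate 48 h. Step 4: record percent growth.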 A number with no mark means an inactive call. Active and inactive are the calls of the source. The calls were made as follows: active = growth percent below 10; inactive = the rest.

Experiments:
Assay in all cases: NCI-60 one-dose screen, 48 h (100 = growth as untreated, 0 = no growth, -100 = all killed)
Conditions in all cases: 10 µM unless noted
[1] = test system: HCT-15 colon
[2] = test system: HT29 colon
[3] = test system: SNB-75 CNS
[4] = test system: SNB-19 CNS
[5] = test system: U251 CNS
[6] = test system: PC-3 prostate
[7] = test system: SK-MEL-5 melanoma
[8] = test system: UACC-62 melanoma
[9] = test system: LOX IMVI melanoma
[10] = test system: SK-MEL-28 melanoma

Structure (SMILES) | growth [1] | growth [2] | growth [3] | growth [4] | growth [5] | growth [6] | growth [7] | growth [8] | growth [9] | growth [10]
O=C(CC(O)c1ccccc1)Nc1ccccn1 (stereo not given) | 101% | 103% | 85.9% | 92.1% | 102% | 93.2% | 116% | 98.3% | 98.4% | 103%
O=c1ccc2ccccc2o1 | 98% | 102% | 89.4% | 112% | 104% | 82.2% | 107% | 98.4% | 109% | 108%
Nc1cc2[nH]c(=O)c3ccccc3c2cc1Br | 52.6% | 111% | 57% | 93.6% | 84% | 81.5% | 67.2% | 80.7% | 74.5% | 97.8%
COc1ccccc1CNCCCCCCCCCCCCN1C(=O)c2ccc3c4c(ccc(c24)C1=O)C(=O)N(CCCCCCCCCCCCNCc1ccccc1OC)C3=O | 77.7% | 53.4% | -13.3% (active) | 58.1% | -28.6% (active) | 27.7% | 78.4% | 105% | 56.4% | 81.1%
COc1ccc(/C=C(\C#N)c2ccc(OC)cc2)cc1 | 66.2% | 35.6% | 76% | 80.5% | 48.8% | 73.7% | 32% | 54.5% | 48.3% | 80.6%
CC1=C(C/C=C(\C)CCC[C@H](C)CCC[C@H](C)CCCC(C)C)C(=O)c2ccccc2C1=O | 104% | 105% | 95.1% | 101% | 98.5% | 98.2% | 112% | 105% | 96.4% | 128%
C=C[C@H]1C[C@@H]2C[C@@H]3[C@H]4C/C=C\C(=O)NCCCC5NC(=O)C(=C(O)/C=C/[C@@H]4CC(=O)[C@H]3[C@@H]2[C@H]1C)C5=O (stereo not given in full) | -76.2% (active) | -76% (active) | -85.4% (active) | -74% (active) | -96.4% (active) | -82.5% (active) | -95.3% (active) | -75.8% (active) | -47.2% (active) | -78% (active)
O=C1/C(=C/c2ccc([N+](=O)[O-])cc2)Oc2ccc(O)cc21 | 84.3% | 46.8% | 95.7% | 90.7% | 63.6% | 87.9% | 86.8% | 41.4% | 60% | 107%
CCN1CCN(c2ccc(Nc3ncc4ccc5ncn(C(C)C)c5c4n3)nc2)CC1 | -0.238% (active) | 5.37% (active) | -66% (active) | 9.26% (active) | 14.1% | 7.15% (active) | -8.75% (active) | -17% (active) | -33.3% (active) | -13.7% (active)
COc1ccc(-c2nc3sc(C)nn3c2-c2nc3cc(C)c(C)cc3[nH]2)cc1 | 80.6% | 99.2% | 87.1% | 110% | 103% | 86% | 93% | 88.5% | 94.8% | 96%
CC1SC(c2cccc(Oc3ccccc3)c2)N(CCc2cccs2)C1=O (stereo not given) | -16.3% (active) | -24.7% (active) | -11.7% (active) | 11.9% | -25.7% (active) | 2.18% (active) | -100% (active) | -71.1% (active) | -100% (active) | -57% (active)
Cc1ccc(S(=O)(=O)N2CCc3ccc(O)c4c3C2CCc2ccccc2-4)cc1 (stereo not given) | 102% | 100% | 91.6% | 98.9% | 102% | 95.4% | 105% | 90.2% | 98.7% | 107%
COc1cc(C(=O)/C=C/c2c(-c3cccs3)nc3sccn23)cc(OC)c1OC | -36.7% (active) | -13.8% (active) | -27.7% (active) | 14.4% | 0.929% (active) | 7.06% (active) | -37.9% (active) | -56.4% (active) | -68.5% (active) | 16.5%
Fc1c[c-]c(-c2ccccn2)c(F)c1.Fc1c[c-]c(-c2ccccn2)c(F)c1.[Cl][Pt+].[Cl][Pt+].c1ccc([PH+](C[PH+](c2ccccc2)c2ccccc2)c2ccccc2)cc1 | 90.8% | 7.78% (active) | 20.1% | 17.8% | 15% | 14.9% | -70.8% (active) | 3.59% (active) | 20.5% | 16.1%
CN1CCN(CCCn2c3c(sc4ncccc43)c(=O)n3nnc(-c4ccccc4)c23)CC1 | -40.1% (active) | -46.2% (active) | 73.8% | 5.98% (active) | -80.8% (active) | -3.82% (active) | -98% (active) | 91% | -96% (active) | 111%
NS(=O)(=O)c1cc(Br)c2c(c1)S(=O)(=O)NCN2 | 112% | 103% | 117% | 112% | 107% | 105% | 111% | 111% | 113% | 110%
CCCCC(O)Cn1ncc(C(=O)OCC)c1NC(=O)NCc1ccccc1C(F)(F)F (stereo not given) | 98% | 107% | 92.6% | 94.4% | 95.3% | 86.6% | 95.9% | 87.6% | 98.4% | 111%
O=C(NCc1ccco1)C1CCN(S(=O)(=O)c2ccc(Cl)cc2)CC1 | 70.6% | 83.2% | 72.2% | 84.3% | 83% | -43.6% (active) | 75.7% | 69.8% | 77.1% | 85.5%
O=[N+]([O-])c1ccc2nc(N/N=C/c3ccc(O)cc3)sc2c1 | 53.4% | 78% | 73.7% | 77.9% | 45.9% | 38.4% | 58.1% | 81.7% | 49.7% | 89%
